The target in assay [1] is Cellular tumor antigen p53 (Homo sapiens) (UniProt P04637). Description: Primary qHTS for small molecule compounds that upregulate eGFP-tagged delta133p53alpha (in N-terminal) cells. (AID 2060322). Further: nearly all actives have a fitted effect of over 75% in size. Further: potency means the concentration at half of the fitted maximal effect.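 On activation: series mostly up to about 56 µM; 0% = DMSO vehicle and 100% = reference activator.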 Particulars: NCI-H358 eGFP-delta133p53alpha fluorescence, 24 h; activation: hits give high values. The gist of the method:
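NCI-H358 cells pre-induced 24 h with 10 ng/ml doxycycline to express N-terminal eGFP-delta133p53alpha, then dosed 24 h at 37C without doxycycline; fixed, Hoechst-stained, GFP intensity by laser scanning cytometry, normalized to DMSO (0%) and 57.5 uM 5-azacytidine (100%).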

The target in assay [2] is Aldehyde dehydrogenase, mitochondrial (Homo sapiens) (UniProt P05091). Description: qHTS for Inhibitors of the Aldehyde Dehydrogenase Family (ALDH2) Primary screen (AID 2061308).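 Further: plate controls were vehicle for no effect and reference inhibitor for full effect; nearly all actives have a fitted effect of over 55% in size.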
The nature of assay [3]: qHTS for Inhibitors of the Aldehyde Dehydrogenase Family (ALDH1A2, ALDH1A3, ALDH2, ALDH3A1) (AID 2061307). Further: nearly all actives have a fitted effect of over 50% in size. On Potency: test system not described further here; potency means the concentration at half of the fitted maximal effect.
Assay [4] addresses Retinaldehyde dehydrogenase 3 (Homo sapiens) (UniProt P47895). Description: qHTS for Inhibitors of the Aldehyde Dehydrogenase Family (ALDH1A3) Confirmatory screens (AID 2061311; further: nearly all actives have a fitted effect of over 60% in size; further: potency means the concentration at half of the fitted maximal effect). (qHTS replaces the single test concentration by a dilution series.)
Assay [5] addresses Retinal dehydrogenase 2 (Homo sapiens) (UniProt O94788). Description: qHTS for Inhibitors of the Aldehyde Dehydrogenase Family (ALDH1A2) Confirmation screens (AID 2061314). Further: nearly all actives have a fitted effect of over 65% in size. Further: potency means the concentration at half of the fitted maximal effect.
The target of assay [6] is Aldehyde dehydrogenase 1A1 (Homo sapiens) (UniProt P00352). In words: qHTS for Inhibitors of the Aldehyde Dehydrogenase Family (ALDH1A1) Confirmatory screens (AID 2061316). Further: potency means the concentration at half of the fitted maximal effect; nearly all actives have a fitted effect of over 65% in size.
The target of assay [7] is Retinaldehyde dehydrogenase 3 (Homo sapiens) (UniProt P47895). In words: qHTS for Inhibitors of the Aldehyde Dehydrogenase Family (ALDH1A3) Primary screen (AID 2061315). Further: potency means the concentration at half of the fitted maximal effect.

Values joined by “and” are separate entries in the source; they are usually repeats but may differ in a detail not shown here. Equal values may be shown once. Results filed as inconclusive are left out. Active and inactive are the calls of the source. The call rests on the fitted dose curve; in most records, active means well fitted curve in the direction sought with a large enough effect; inconclusive means small, poorly fitted or top-dose-only effect, or another doubt; inactive means no such curve, though single readings can be large; an effect the other way counts as inactive or inconclusive.

Cellular tumor antigen p53 (Homo sapiens), sequence (P04637 whole entry, looked up): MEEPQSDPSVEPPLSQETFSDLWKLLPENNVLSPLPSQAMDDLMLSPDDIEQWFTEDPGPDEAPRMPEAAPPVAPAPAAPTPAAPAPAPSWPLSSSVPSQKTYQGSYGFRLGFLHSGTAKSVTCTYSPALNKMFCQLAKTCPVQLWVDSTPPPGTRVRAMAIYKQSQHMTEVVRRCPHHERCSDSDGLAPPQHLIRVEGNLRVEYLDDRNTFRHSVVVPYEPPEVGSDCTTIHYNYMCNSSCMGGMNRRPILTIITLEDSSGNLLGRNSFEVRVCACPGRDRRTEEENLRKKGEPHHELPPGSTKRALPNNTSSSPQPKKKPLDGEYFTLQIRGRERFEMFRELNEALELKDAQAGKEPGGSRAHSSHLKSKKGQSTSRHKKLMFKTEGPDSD

For the compound `Cc1c(C)c(NCC(=O)N(C)C2CCN(Cc3ccc(C(N)=O)cc3)CC2)c(C)c(C)c1N`, in assay [1], the activation was 1.43% (inactive). Also, in assay [2], the Potency entry is “inactive”.

As for `CC[n+]1c(/C=C/C=C2/N(C)c3ccccc3C2(C)C)sc2ccccc21`, the activation in assay [1] is -26.3% (inactive). The Potency in assay [3] is 22.5 µM (active); in assay [4], 12.7 µM (active); in assay [5], 12.7 µM (active); in assay [6], 12.7 µM (active).

Turning to `NC(=O)[C@H](O[C@@H]1O[C@H](CO)[C@@H](O)[C@H](O)[C@H]1O)c1ccccc1`, the activation in assay [1] was 17.9% (inactive). Further, the Potency result in assay [2] is “inactive”.

Consider `CO[C@]1(NC(=O)CSC(F)F)C(=O)N2C(C(=O)O)=C(CSc3nnnn3CCO)CO[C@H]21`, for which, in assay [1], the activation is -7.53% (inactive). In addition, the Potency result in assay [3], in assay [4], in assay [5] and in assay [7] was “inactive” throughout. Moreover, the Potency in assay [6] is 14.2 µM (active).

On to `O=C(/C=C/c1ccc(O)c(O)c1)O[C@@H]1[C@@H](O)[C@H](OC2CCCCC2O)O[C@H](CO)[C@H]1O` (stereo not given in full), for which the activation in assay [1] is 2.29% (inactive). Further, the Potency result in assay [3] and in assay [5] was “inactive” in each case. The Potency in assay [4] was 5.51 µM (active); in assay [7], 3.98 µM (active).

Turning to `COc1cc(C(=O)OC[C@H]2O[C@@H](OC(C)(C)C(=O)O)[C@H](O)[C@@H](O)[C@@H]2O)cc(OC)c1O`, in assay [1], the activation is -29.5% (inactive). Further, the Potency entry in assay [2] is “inactive”.

Take `Fc1ccc(CN2CCC(Nc3ccc(C(F)(F)F)nn3)CC2)cc1F`: the activation in assay [1] is -6.21% (inactive). For the same compound, the Potency result in assay [2] was “inactive”.

With `CNS(=O)(=O)c1ccccc1Nc1nc(Nc2ccc(N3CCN(C)CC3)cc2OC)ncc1Br`, the Potency in assay [1] is 9.53 µM (active). In addition, in assay [2], the Potency entry was “inactive”.

In the case of `O=C(OC[C@@]1(O)CO[C@@H](O[C@H]2[C@H](Oc3ccc(O)cc3)O[C@H](CO)[C@@H](O)[C@@H]2O)[C@@H]1O)c1ccc(O)cc1`, the activation in assay [1] was -19.1% (inactive). Moreover, the Potency entry in assay [2] was “inactive”.

`COC(=O)C1=CO[C@@H](O[C@@H]2O[C@H](CO[C@@H]3O[C@H](COC(=O)/C=C/c4cc(OC)c(O)c(OC)c4)[C@@H](O)[C@H](O)[C@H]3O)[C@@H](O)[C@H](O)[C@H]2O)[C@@H]2C(CO)=CC[C@H]12`: the activation in assay [1] is -14.3% (inactive). Besides, the Potency entry in assay [2] was “inactive”.

As to `COc1c(C)c(C(=O)c2ccc(N)c(C(=O)O)c2)n2ccccc12`, the activation in assay [1] is 10% (inactive) and 14.3% (inactive). The Potency entry in assay [2] was “inactive”.

In the case of `OC[C@H]1O[C@@H](Oc2cc(O)cc(-c3cc4ccc(O[C@@H]5O[C@H](CO)[C@@H](O)[C@H](O)[C@H]5O)cc4o3)c2)[C@H](O)[C@@H](O)[C@@H]1O`, in assay [1], the activation was -14.3% (inactive). The Potency result in assay [2] was “inactive”.

Regarding `O=C(CC1CC(c2ccc(F)cc2F)=NO1)N1CCOCC1` (stereo not given), the activation in assay [1] is 1.43% (inactive). Besides, in assay [2], the Potency entry is “inactive”.

For `C/C=C(\C)C(=O)OC1C(C)C2(O)C(C=C(CO)CC3(O)C(=O)C(C)=CC32)C2C(C)(C)C12OC(C)=O` (stereo not given), the activation in assay [1] is 8.93% (inactive). For the same compound, the Potency result in assay [2] is “inactive”.

Consider `COc1cc(N2CCOCC2)ccc1Nc1ncc(F)c(Nc2ccccc2NS(C)(=O)=O)n1`, for which the Potency in assay [1] was 9.53 µM (active). Besides, the Potency result in assay [2] was “inactive”.

Turning to `CC1=CC(=O)CC(C)(C)C1CO[C@@H]1O[C@H](CO)[C@@H](O)[C@H](O)[C@H]1O` (stereo not given in full), the activation in assay [1] was 6.25% (inactive). Also, in assay [2], the Potency result was “inactive”.

On to `O=C(OC[C@H]1O[C@@H](Oc2ccccc2COC(=O)C2(O)C=CCCC2O)[C@H](O)[C@@H](O)[C@@H]1O)c1ccccc1` (stereo not given in full), for which the activation in assay [1] was -15.3% (inactive). Also, in assay [2], the Potency result was “inactive”.

For `CC1(CO)CC(O)[C@]2(C(=O)O)CCC34CC3(C=CC3[C@]5(C)C(CC[C@]34C)C(C)(CO)[C@@H](O)[C@H](O)[C@@H]5O)C2C1` (stereo not given in full), in assay [1], the activation is 9.92% (inactive). In addition, the Potency result in assay [2] is “inactive”.

Consider `C=C1CC[C@H]2[C@@](C)(CCC(O)[C@@]2(C)CO)[C@@H]1CCC1=CCOC1=O` (stereo not given in full), for which the activation in assay [1] is -11.5% (inactive). Also, the Potency entry in assay [2] was “inactive”.

`COc1cc(/C=C/C(=O)O[C@H]2[C@H](O)[C@@H](CO)O[C@@]2(CO)O[C@H]2O[C@H](COC(=O)c3ccc(O)cc3)[C@@H](O)[C@H](O)[C@H]2O)cc(OC)c1OC`: in assay [1], the activation is -19.8% (inactive). Further, in assay [2], the Potency result is “inactive”.

With `N#Cc1cc(F)cc(-c2nc(-c3ccccn3)no2)c1`, the activation in assay [1] is -12.4% (inactive). Moreover, the Potency result in assay [2] is “inactive”.

As for `CC(/C=C/C1(O)C2(C)COC1(C)CC(=O)C2)O[C@@H]1O[C@H](CO)[C@@H](O)[C@H](O)[C@H]1O` (stereo not given in full), in assay [1], the activation was 2.68% (inactive). Further, the Potency result in assay [2] is “inactive”.

Take `OCCc1ccc(O[C@@H]2O[C@H](CO)[C@@H](O)[C@H](O)[C@H]2O)c(O)c1`: in assay [1], the activation is 8.93% (inactive). Also, the Potency entry in assay [2] is “inactive”.

Take `COc1cc(/C=C/C(=O)O[C@H]2[C@H](O)[C@@H](CO)O[C@@]2(CO)O[C@H]2O[C@H](CO)[C@@H](O)[C@H](O)[C@H]2O)cc(OC)c1O`: the activation in assay [1] was -32.8% (inactive). In addition, in assay [2], the Potency result is “inactive”.

As for `CC/C=C\CCO[C@@H]1O[C@H](CO[C@@H]2OC[C@H](O)[C@H](O)[C@H]2O)[C@@H](O)[C@H](O)[C@H]1O`, the activation in assay [1] is -3.57% (inactive). In addition, the Potency entry in assay [2] is “inactive”.

Source of the values: PubChem BioAssay (NCATS).
